Assay results reported in PubChem BioAssay (NCI).
Compounds without any hit were thinned out: in the full panel of roughly 83,000, 20% have a hit.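 Each cell line was grown in a 96-well plate and treated with one concentration of compound for 48 hours. Values below 10 were considered active.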 Unmarked numbers belong to inactive results. The source made the active and inactive calls.

What follows are molecules tested on HOP-92 NSCLC (assay: NCI-60 one-dose screen, 48 h (100 = growth as untreated, 0 = no growth, -100 = all killed)). Settings: 10 µM unless noted.
C[C@@H]1O[C@@H](O[C@@H]2C[C@H](c3ccc4c(c3O)C(=O)C3=C(C4=O)[C@@]4(O)C(=O)C[C@](C)(O)C[C@@]4(O)C=C3)O[C@H](C)[C@H]2O)CC[C@@H]1O[C@H]1C[C@@H](O)[C@H](O)[C@@H](C)O1 gave a growth of 149%.
For CC(=O)OC(c1ccccc1)C1CCOC1=O (stereo not given), the growth was 93.2%.
In the case of C=CCN1C(=O)c2cccc3c(N4CCOCC4)ccc(c23)C1=O, the growth is reported as 21.1%.
Molecule O=C(CCSc1nnc2n(Cc3ccccc3)c(=O)c3c4c(sc3n12)CCCC4)N1CCN(c2ccccc2)CC1 has a growth of 94%.
For CC1=CCC(OC(=O)C(C)(C)CC(O)(C(C)O)C(O)C2(C)C=CC(Cc3ccc(C(C)C)cc3)(C(C)C)CC2)(C(C)C)CC1 (stereo not given), the growth was 84.9%.
For c1ccc(CCNc2c3ccccc3nc3ccccc23)cc1, the growth was -1.55% (active).
CCCCNc1nnc2n(Cc3ccccc3)c(=O)c3c4c(sc3n12)CCCC4 was tested, and the growth was 53.2%.
For COc1ccc2cc(-c3ccnc4c(N=Nc5ccc(Cl)cc5)c(N)nn34)ccc2c1, the growth was 98.7%.
CCO/C=N/C1=C(C#N)C(c2ccc(F)cc2)c2sc3c(F)cccc3c2O1 (stereo not given) showed a growth of 58.8%.
Work on COc1cc2nc3sc(C(=O)Nc4ccc(C(=O)OC(C)C)cc4)c(C(=O)Nc4ccc(Cl)cc4C)n3c(=O)c2cc1OC yielded a growth of 32.5%.
O=C(c1c[nH]c2ccccc12)c1n[nH]c(=S)n1-c1cccc(Br)c1 was tested, and the growth was 84.2%.
For O=c1cc(-c2ccccc2)[nH]c2ncc(-c3ccc(F)cc3)n12, the growth was 54.9%.
For Clc1c(Cl)[n+](Cc2ccc3ccccc3c2)cn1Cc1ccc2ccccc2c1, the growth was -12.1% (active).
In the case of COc1ccc(/C=C/C(=O)c2cc(OC)c(OC)c(OC)c2)cc1OCC(=O)Nc1nc2ccc(OC(F)(F)F)cc2s1, the growth is reported as 54.9%.
With COc1cccc(Nc2ncnc3cc(NC(=O)CCl)ccc23)c1 the growth was -74.8% (active).
COc1cc(/C=C/C(=O)c2ccc(-n3cc(CN4CCN(c5cc6c(cc5F)c(=O)c(C(=O)O)cn6C5CC5)CC4)nn3)cc2)ccc1O was tested, and the growth was 79.3%.
C=C(C)[C@@H]1CCC[C@]2(C(=O)O)CC[C@]3(C)[C@@H](CC[C@@H]4[C@@]5(C)C/C(=C/c6ccncc6)C(=O)C(C)(C)[C@@H]5CC[C@]43C)[C@@H]12 gave a growth of 57.2%.
O=C(N/N=C\c1cccc([N+](=O)[O-])c1)N/N=C/c1cccc([N+](=O)[O-])c1 was tested, and the growth was 105%.
O=C(Cn1nnc2ccccc21)N/N=C/c1c[nH]c2ccccc12 was tested, and the growth was 57.7%.
Molecule Cn1cc(-c2csc(-c3c[nH]c4ccc(F)cc34)n2)c2ccnc(Cl)c21 has a growth of 71.5%.
Molecule CCNC(=O)Oc1ccc(/C(=C(/CC)Cc2ccccc2)c2ccc(OCCN3CCCC3)cc2)cc1 has a growth of 62.1%.
Work on CC(=O)c1sc2sc(C(C)=O)c(C)c2c1C yielded a growth of 91.1%.
Molecule CN1C(=O)/C(=C/c2ccc(C(=O)Nc3ncc(Cc4cccc(Cl)c4)s3)cc2)SC1=S has a growth of 71.9%.
With COc1ccc(C2=CC(c3cc(OC)c(OC)c(OC)c3)n3ncnc3N2)cc1 (stereo not given) the growth was 27%.
Cc1ccc(Cl)cc1NC(=O)c1sc2nc3c(cc2c1N)C(=O)CCC3 gave a growth of 56.9%.
For COc1ccc(/C=C/C(c2cc(OC)c(OC)c(OC)c2)n2cncn2)cc1 (stereo not given), the growth was 40.3%.
Cc1ncc(C(=O)Nc2ccc(CN3CCN(C)CC3)c(C(F)(F)F)c2)cc1C#Cc1cnc(N)c2ncccc12 was tested, and the growth was 14.7%.
Work on Cc1ccc(C(=O)c2ccc(CC(=O)NN3C(=O)c4ccccc4C3=O)n2C)cc1 yielded a growth of 97.8%.
CN(C)CCCC1(c2ccc(F)cc2)OCc2cc(-c3ccc4cc[nH]c4c3)ccc21 (stereo not given) showed a growth of 45.9%.
With O=C(/C=C/c1cccc(Cl)c1Cl)Nc1ncc(Cc2ccccc2Cl)s1 the growth was 61.6%.
Molecule O=C(Nc1ccc(Cl)cc1)Oc1c(Cl)c(Cl)c(Cl)c(Cl)c1Cl has a growth of 41%.
CCCCNC(=O)c1cc([N+](=O)[O-])cc(C2CCCCC2)c1O was tested, and the growth was -13.6% (active).
Molecule O=C1NC(=O)/C(=C/c2c(-c3ccccc3)nc3sc(COc4ccccc4)nn23)S1 has a growth of 66.4%.
Molecule COc1ccc2c(c1)c(/C(O)=C1\COC(=O)C1=O)cn2Cc1ccc(F)cc1 has a growth of 72.1%.
With CCN(CC)CCN1C(=O)c2cccc3c(/C=C/CN4C(=O)c5cccc6cccc(c56)C4=O)ccc(c23)C1=O the growth was 88.1%.
